# Sampled rows, rich in hits. Any-hit rate of the full collection: about 1.9%.
# IEC-6 tox: IEC-6 cytotoxicity, counter-screen for KLF5 inhibitors; 290,000 tested, 0.78% active; AID 1825; inhibition, % at 5 µM; luminescence viability; in the data active means inhibition above about 22%
# APP 5UTR inh: APP translation inhibition. SH-SY5Y APP 5'UTR-luciferase reporter, luminescence. inhibition, % at 2 µM. 190,000 tested, 0.82% active;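 active means inhibition above a set limit, derived from the sample mean plus 3 SD, cut at about 45% in these data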
# Ba/F3 V617F tox: reduce viability of Ba/F3 cells dependent on JAK2V617F; Ba/F3 EpoR-JAK2V617F viability, ATP luminescence; inhibition, % at 5.6 µM; 220,000 tested, 1.1% active;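 active means inhibition above the campaign mean plus 3 SD over all tested compounds, cut at about 24% in these data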;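 further: cytokine-independent growth of Ba/F3 cells driven by EpoR plus mutant JAK2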
# BaF3 parental: counter-screen for JAK2V617F inhibitors: parental Ba/F3 viability inhibitors; CellTiter-Glo ATP luminescence; inhibition, % at 5.6 µM; AID 1486; 220,000 tested, 1.1% active;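 active means inhibition above a per-campaign cutoff, the mean inhibition of all tested compounds plus 3 SD, cut at about 27% in these data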
# KLF5 inh: suppresses KLF5 promoter-driven expression; inhibition, % at 5 µM; 290,000 tested, 0.23% active; DLD-1 KLF5 promoter-luciferase reporter, luminescence;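 active means inhibition above a per-plate limit of that plate's mean compound inhibition plus 3 SD, cut at about 60% in these data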;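 further: higher means less KLF5 promoter-driven luciferase light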
# A number is an active result; . = inactive; / = no result given.
SMILES,IEC-6 tox,APP 5UTR inh,Ba/F3 V617F tox,BaF3 parental,KLF5 inh
Cc1noc(C)c1COc1ccc(CC(=O)NCc2ccccc2)cc1,79,86,72,73,.
O=C(CN1C(=O)c2ccccc2S1(=O)=O)c1ccc(F)cc1,.,/,.,.,.
CCCCNC(=O)c1sc(=S)n2c1[nH]c(=O)c1ccccc12,.,.,.,100.8,.
COc1ccccc1C(=O)N=Nc1c(O)[nH]c2ccc([N+](=O)[O-])cc12,.,.,60,.,.
CCN(c1ccccc1)S(=O)(=O)c1ccc(OC)c(NC(=O)CNCC(C)O)c1 (stereo unspecified),.,.,.,.,.
CCc1ccc(NC(=O)Cn2ncc3c4ccccc4n(C)c3c2=O)cc1,.,/,.,.,.
CCCCCCCn1c2c(c(=N)c3ccccc31)CCC2,33.6,.,98.8,77.9,.
CCCCC(=O)Nc1ccc(C(=O)N2CCC(C(=O)OCC)CC2)cc1,.,.,.,38,.
COc1ccc(-c2cc(-c3ccc(C)cc3)nc(SCc3nnc(-c4ccccc4)o3)c2C#N)cc1OC,.,.,.,.,.
Cc1cc(C(=O)NN)c2cc(Br)ccc2n1,.,75,.,.,.
Brc1ccc(-c2csc3[n+]2CCCCC3)cc1,.,.,55,55,.
FC(F)Oc1ccc(-c2csc(Cc3nnc4n3CCCCC4)n2)cc1,.,.,.,.,.
COc1ccc(C)cc1NC(=O)C(=O)NCc1ccncc1,.,.,.,96,.
CCOc1ccc(-c2cnc3n2CCC3)cc1,.,46,.,.,.
Cc1ccc(NC(=O)C[n+]2cc(-c3ccc(C)cc3)n3c2CCC3)cc1,.,/,.,.,.
Cc1c(NC(=O)Nc2cccc(C(F)(F)F)c2)c(=O)n(-c2ccccc2)n1C,.,/,/,/,.
CS(=O)(=O)c1nc(-c2ccc(F)cc2)cc(C(F)(F)F)n1,25,.,.,.,.
O=C(NC(=Nc1ccccc1)N1CCOCC1)Nc1ccccc1,.,.,.,96,.
COC(=O)CS(=O)(=O)c1cc(Br)cc2c1N(C(C)=O)CC2,.,.,.,93,.
CCCCn1c(N)c(N(CCOC)C(=O)C2CCN(S(=O)(=O)c3ccc(Cl)cc3)CC2)c(=O)[nH]c1=O,.,/,/,/,.
COc1cc(SC)ccc1C(=O)N1CCN(c2ccccc2OC)CC1,31,.,.,.,.
CC(=O)c1c(C)[nH]c(C(=O)CSc2nnc(C)s2)c1C,.,.,.,.,.
CC1CCC(C(C)C)C(OCC[N+](C)(C)C)C1 (stereo unspecified),.,.,37,42,.
CC(C)CN1C(=O)NC2(CCCc3ccccc32)C1=O (stereo unspecified),.,/,/,/,.
CCCCC(=O)Nc1ccc(C(=O)N2CCN(c3ccccc3OC)CC2)cc1,.,69,.,.,.
SMILES,IEC-6 tox,APP 5UTR inh,Ba/F3 V617F tox,BaF3 parental,KLF5 inh
CCOc1ccc(OCc2ccc(C(=O)N/N=C(\C)c3ccccn3)cc2)cc1,.,78,.,.,.
CCc1nnc(SCC(=O)Nc2ccccc2)n1CC1CCCO1 (stereo unspecified),.,/,/,/,.
Cc1nc([N+](=O)[O-])c(Sc2nc3ccccc3[nH]2)n1Cc1ccccc1,.,.,.,.,.
C/C(=N\NC(=O)C(c1ccccc1)c1ccccc1)c1ccccn1,.,69,.,.,.
O=C(CN1CCOCC1)Nc1ccc(NC(=O)c2ccccc2F)cc1,.,/,/,/,.
CN1c2ccccc2C(C)(C)C12C=Cc1cc(O)ccc1O2 (stereo unspecified),.,.,72.4,62.9,.
Cc1ccc(CNC(=O)Cn2ccc3cc(S(=O)(=O)N4CCCCCC4)ccc32)cc1,.,/,/,/,.
Oc1c(Cl)cc(Cl)cc1CNc1nc2ccccc2[nH]1,.,/,/,/,.
CCN1CCN(C(=S)Nc2ccc(Cl)cc2)CC1,.,.,25,35,.
CCOc1ccccc1C(=O)NCC(=O)NCCCSc1ccccc1,.,/,/,/,.
CCC1CCCCN1C(=O)c1ccc([N+](=O)[O-])o1 (stereo unspecified),.,/,/,/,.
Cc1cccc(CSC(Nc2ccc(F)cc2)=C(C#N)C#N)c1,.,48,.,.,.
COc1cccc2sc(NN)nc12,.,.,.,.,.
O=C(Cn1ncc(Cl)c(Cl)c1=O)NCC1CCCCC1,.,97,.,.,.
Cc1ccc2c(c1)cc(C(=O)NCc1ccccc1)n2C,.,/,/,/,.
O=C(/C=C/c1cccc(OCc2ccccc2)c1)c1cccnc1,.,87.2,.,.,.
O=C(COc1ccc(S(=O)(=O)N2CCCC2)cc1Cl)NCc1cccnc1,.,/,/,/,.
O=C(O)c1cc(NC(=O)c2ccc([N+](=O)[O-])cc2)cc(NC(=O)c2ccc([N+](=O)[O-])cc2)c1,.,/,/,/,.
CC(C)S(=O)(=O)c1nsc2nc(=O)c(/C=C3\C=Nc4ccccc43)c(N)n12,.,.,.,.,.
O=C(COc1ccc2c3c(c(=O)oc2c1)CCC3)Nc1ccccn1,.,/,/,/,.
CCCc1n(CC(O)COC2CCCCC2)c2ccccc2[n+]1C (stereo unspecified),.,.,26,55,.
COCCNC(=O)Cc1c(C)c2c(cc(C)c3c(C)coc32)oc1=O,.,/,/,/,.
c1sc2[n+](c1C13CC4CC(CC(C4)C1)C3)CCS2,.,.,63,61,.
O=c1cc(O)nc(SCc2ccccc2)n1-c1ccc(F)cc1,.,.,.,31.5,.
CCC1=Nc2cc(C(=O)NCCN3CCCC3)ccc2Sc2ccccc21,.,/,/,/,.
SMILES,IEC-6 tox,APP 5UTR inh,Ba/F3 V617F tox,BaF3 parental,KLF5 inh
O=c1[nH]cnc2c1ncn2[C@@H]1O[C@H](CO)[C@@H](O)[C@H]1O,.,.,.,.,.
Cc1cc(N2C(=O)C=CC2=O)c([N+](=O)[O-])cc1C,.,62,.,.,.
Cc1ccc(CC(=O)NCc2ccc(F)cc2)cc1,50,.,35,58,.
NC(=O)c1cccc(CS(=O)(=O)c2ccc(Cl)cc2)c1,.,/,/,/,.
O=c1[nH]cc(F)c(=O)[nH]1,86,.,86,83,.
COc1cc(/C=C2\COC/C(=C\c3cc(OC)c(OC)c(OC)c3)C2=O)cc(OC)c1OC,.,/,99,105,.
CCN(CC)c1nc(-c2cccc(OC)c2O)nc2ccccc12,.,52,.,.,.
COc1ccc(NC(=O)Cn2nnc(C(=O)NCc3ccc4c(c3)OCO4)c2N)cc1,.,.,.,.,.
CN(C)c1ccc(C(=O)c2ccccc2C(=O)O)cc1[N+](=O)[O-],.,.,.,.,.
COc1ccccc1NC(=O)CCCc1nnc2n(C)c(=O)c3sccc3n12,.,/,/,/,.
Cc1cc2oc(=O)cc(Cn3ncc(Cl)c(Cl)c3=O)c2cc1Cl,.,88,.,.,.
NNC(=O)c1ccc(O)cc1O,.,.,.,.,.
O=C(NCc1cccnc1)NC1CC(=O)N(c2ccc3c(c2)OCCO3)C1 (stereo unspecified),.,.,.,.,.

# Assay outcomes from PubChem BioAssay.
